Sampled rows, rich in hits. Any-hit rate of the full collection: about 3.4%.
TEAD-YAP block: TEAD-YAP interaction inhibition, primary screen, TEAD-YAP interaction inhibitor project, luminescence, HEK-TIYL cells | TEAD-Gal4/YAP UAS-luciferase luminescence | inhibition, % at 9.12 µM | 1.4% of 640,000 active; in the data active = inhibition above about 32%
FBW7 activator: FBW7 E3 ligase activators, primary screen, biochemical, AlphaScreen, human; 0.13% of 650,000 active; AlphaScreen FBW7–phospho-cyclin E peptide binding, activator screen; AID 1259310, 2017; F-box/WD repeat-containing protein 7 (Homo sapiens), Q969H0; normalized activity (activation), % at 26.1 µM; in the data active = normalized activity above about 1.9%;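 note: purified mutant Fbw7 with reduced substrate affinity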
GPR151 activ: activators of human GPR151, primary screen, cell-based, PathHunter beta-arrestin, luminescence; G-protein coupled receptor 151 (Homo sapiens), Q8TDV0; PathHunter beta-arrestin GPR151 cells; activation, % at 11.2 µM; 1% of 650,000 active; AID 1508602, 2020; in the data active = activation above about 4.9%
MITF primary: MITF inhibitors, primary screen, biochemical, AlphaScreen, human | Microphthalmia-associated transcription factor (Homo sapiens), O75030 | AlphaScreen MITF homodimerization, bead proximity signal | inhibition, % at 2.6 µM | 0.91% of 650,000 active | AID 1259374, 2018; in the data active = inhibition above about 50%
Target sequence (O75030 whole entry, looked up): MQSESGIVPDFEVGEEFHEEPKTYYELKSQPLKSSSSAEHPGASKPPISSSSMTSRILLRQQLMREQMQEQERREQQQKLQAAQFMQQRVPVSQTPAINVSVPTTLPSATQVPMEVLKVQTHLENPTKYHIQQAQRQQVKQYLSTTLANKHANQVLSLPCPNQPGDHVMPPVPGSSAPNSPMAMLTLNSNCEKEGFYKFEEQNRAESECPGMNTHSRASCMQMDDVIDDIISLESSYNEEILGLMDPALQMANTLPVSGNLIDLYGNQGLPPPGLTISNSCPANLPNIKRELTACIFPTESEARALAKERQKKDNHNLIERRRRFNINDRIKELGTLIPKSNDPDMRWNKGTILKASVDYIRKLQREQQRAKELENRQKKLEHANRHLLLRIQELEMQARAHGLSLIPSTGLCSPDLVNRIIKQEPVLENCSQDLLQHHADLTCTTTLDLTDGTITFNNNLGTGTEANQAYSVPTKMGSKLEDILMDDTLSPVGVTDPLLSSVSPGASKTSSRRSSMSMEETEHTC
Of the large screens only hits and unclear results are named; the others gave an inactive call.

CSc1ncnc2c1c(-c1ccccc1)cn2-c1ccc(F)cc1	none
COc1ccc(OC)c(C2SCCN2S(=O)(=O)c2ccc(Br)cc2)c1 (stereo not drawn)	none
CCOC(=O)C1=C(N)n2c(s/c(=C\c3ccc(OC)c(OC)c3)c2=O)=C(C#N)C1c1ccc(OC)c(OC)c1 (stereo not drawn)	TEAD-YAP block 59
CCOc1cc(/C=N/N=C2/NC(=O)CS2)ccc1OC(=O)c1ccc(OC)cc1	none
Cc1ccc(/C=N/NC(=O)COc2ccccc2C)cc1	TEAD-YAP block 49.6
COC(=O)/C(N=Nc1ccc(-c2ccccc2)cc1)=C(/O)CCl	TEAD-YAP block 61
CCC(Sc1nc2cc3c(cc2c(=O)n1CCCCCC(=O)NCc1ccc2c(c1)OCO2)OCO3)C(=O)Nc1ccc2c(c1)OCO2 (stereo not drawn)	none
c1ccc(-n2cnc3c(NC4CC4)nc(Nc4ccc(-n5ccnc5)cc4)nc32)cc1	TEAD-YAP block 41
c1cn(-c2ccc(Nc3nc4ncnc(Nc5ccc(N6CCOCC6)cc5)c4[nH]3)cc2)cn1	none
NC(=O)Nc1ccc(C(=O)OCC(=O)Nc2ccccc2C(=O)c2ccccc2)cc1	none
COc1ccc(S(=O)(=O)/N=C2/C=C(Nc3ccccc3)C(=O)c3ccccc32)cc1	none
CC1(c2ccccc2)CC(C)(C)N2C(=O)/C(=C3\SC(=O)NC3=O)c3cccc1c32 (stereo not drawn)	TEAD-YAP block 50.1
CCCNc1ccnc2c(-c3cccc(N(C)C)c3)cnn12	TEAD-YAP block 32.5
O=C1CCCN1CCCNc1nc(-c2ccc(N3CCOCC3)nc2)nc2c1ncn2-c1ccccc1	TEAD-YAP block 48
O=C(CSc1nc2ccccc2[nH]1)Nc1cc(Cl)ccc1O	TEAD-YAP block 33
CCC(Sc1nc2n[nH]c(C)c2c(=N)n1-c1cccc(C)c1)C(=O)N(CC)CC (stereo not drawn)	TEAD-YAP block 38.6
CC(C)(C)c1ccc(/C=N/NC(=O)C2COc3ccccc3O2)cc1 (stereo not drawn)	TEAD-YAP block 35.2
CCCc1cc(=O)[nH]c(Nc2ccc(F)cc2)n1	none
N#Cc1cc2c(N)c(C(=O)c3ccc4c(c3)OCO4)sc2nc1N	FBW7 activator 5.1
CCOc1ccccc1NC(=O)CN1C(=O)CC(c2ccccc2)=Nc2ccccc21	none
Cc1ccc(/C=N/NC(=O)c2cc(C(C)C)[nH]n2)cc1	TEAD-YAP block 36.0
Cc1c(NC(=O)/C(=C\c2ccccc2)NC(=O)c2ccccc2)c(=O)n(-c2ccccc2)n1C	FBW7 activator 1.9
CN(Cc1ccccc1)S(=O)(=O)c1cc(C(=O)Nc2ccc(F)c(F)c2)ccc1F	TEAD-YAP block 43.7
Nc1cccc2c1C(=O)N(C(=O)CCS(=O)(=O)c1ccc(Cl)cc1)C2=O	none
CC(C)NC(=O)c1ccccc1NS(=O)(=O)Cc1ccccc1	none
c1cc(-n2cnc3c(NC4CC4)nc(N4CCC(N5CCOCC5)CC4)nc32)cs1	TEAD-YAP block 46
Cc1cc(NC(=O)/C(=C/c2cccc([N+](=O)[O-])c2)NC(=O)c2cccs2)ccc1Br	none
COc1ccc(OCC(O)Cn2c3ccccc3c3ccccc32)cc1 (stereo not drawn)	TEAD-YAP block 45
COc1ccc(OC)c(C2NC(=O)NC(C)=C2C(=O)OCCSC)c1 (stereo not drawn)	none
Cc1ccsc1/C=C1\CCc2ccccc2C1=O	TEAD-YAP block 68.3
O=C(Nc1ccccc1-c1nc2ccccc2[nH]1)C1COc2ccccc2O1 (stereo not drawn)	none
COc1ccc(C(=O)C2CCCN(S(=O)(=O)c3c(C)nn(C)c3Cl)C2)c(C)c1 (stereo not drawn)	none
COCCCNC(=O)c1cnn(-c2nccc(-c3ccc(OC)c(F)c3)n2)c1C1CC1	TEAD-YAP block 48
COc1cc(C(=O)N/N=C/c2ccc([N+](=O)[O-])o2)cc(OC)c1OC	TEAD-YAP block 34
OCCn1c(Cc2ccccc2)nc2ccccc21	TEAD-YAP block 98
O=C(/C=C/c1cccc([N+](=O)[O-])c1)/C=C/c1ccco1	none
Cc1nc(NCCCO)c2c(-c3cccs3)csc2n1	TEAD-YAP block 32.1
COc1ccc(-c2nc(NCCO)c3ncn(-c4ccsc4)c3n2)cc1	TEAD-YAP block 61
Cc1cc(C)c(NC(=O)Cn2cnc3ccccc32)c(C)c1	TEAD-YAP block 42.3
COc1ccc(-c2noc(CN3CCCN(c4ccc(F)cc4)CC3)n2)c(OC)c1OC	none
COc1ccc(S(=O)(=O)Oc2c(OC)cc(C=O)cc2OC)cc1	TEAD-YAP block 39
Cc1ccc2nc(NC(=O)CSCC(=O)O)sc2c1	TEAD-YAP block 60
COc1cc(/C=C2/C(=O)ON=C2c2ccc(Cl)cc2)ccc1O	MITF primary 60.8
COc1ccc(/C=N/Nc2ncnc3nc[nH]c23)c(OC)c1	TEAD-YAP block 38
CCOc1cc(C2C(C(=O)OC)=CN(Cc3ccc(OC)c(OC)c3)C=C2C(=O)OC)cc(Br)c1O	none
O=C(NCCOc1ccccc1)c1ccc2ccccc2n1	TEAD-YAP block 53
CC(C)n1c(-c2cccs2)nc2c(NCCCN3CCCC3=O)ncnc21	none
CCOCCCNC(=O)c1ccc2nc(-c3ccco3)c(-c3ccco3)nc2c1	none
C=CCn1cc(/C=c2\sc3n(c2=O)C(c2ccc(Cl)cc2)C(C(=O)OCC)=C(C)N=3)c2ccccc21 (stereo not drawn)	none
Cc1cc(C(=O)N2CCN(Cc3ccccc3)CC2)on1	FBW7 activator 1.9
COC(=O)c1ccc2c(c1)C(=O)/C(=C/c1cccc(OC)c1)O2	none
COc1ccc(C(NC(=O)c2cccnc2)c2cc(Cl)c3cccnc3c2O)cc1 (stereo not drawn)	TEAD-YAP block 39.5
CC(=O)N1C(=O)/C(=C2\SC(=O)NC2=O)c2ccccc21	none
Oc1ccc(/C=N/Nc2ncc(Br)cn2)c(O)c1	MITF primary 65
FC(F)(F)c1ccccc1NC(=S)N/N=C1\CC2CC=CC12 (stereo not drawn)	TEAD-YAP block 46.7
O=C(Nc1noc2ncccc12)c1ccccc1F	TEAD-YAP block 83.4
Cc1ccc(F)cc1Nc1ncnc(N)c1[N+](=O)[O-]	FBW7 activator 2.1
O=C(Nc1cnc2cnc(-c3ccc(F)c(Cl)c3)cn12)c1cccs1	none
O=C(CSCC(=O)Nc1ccccn1)Nc1ccc2ccccc2c1	none
CCOCCOC(=O)C1=C(C)NC2=C(C(=O)CC(C)(C)C2)C1c1ccc(OCc2ccccc2)c(OC)c1 (stereo not drawn)	none
CCn1c2ccccc2c2cc(CN3CCN(S(=O)(=O)c4ccc(OC)cc4)CC3)ccc21	none
CCc1ccccc1NC(=O)CSc1nc2nc(C)c(Cc3ccc(F)cc3Cl)c(C)n2n1	none
CC1CCN(Cc2nnnn2CC(=O)N(C)CC2Cc3ccccc3O2)CC1 (stereo not drawn)	none
Cc1cc(-c2cnc(N3CCCC3)nc2C2CCN(C(=O)c3scnc3C)CC2)on1	TEAD-YAP block 60
COc1ccc(-n2ncc3c(N(C)C4CCCCC4)ncnc32)cc1	TEAD-YAP block 93
C=CCN1C(=O)C2(NC(=O)c3ccccc3N2)c2ccccc21 (stereo not drawn)	TEAD-YAP block 65.6

Screening results (PubChem)
